Compounds without any hit were thinned out: in the full panel of roughly 79,000, 15% have a hit. Values without a mark were called inactive. Activity calls are given as the source filed them. Cut-off read from the data, not from the text of the source: active = growth inhibition above about 70%; inactive = the rest.
Experiment: NCI Yeast Anticancer Drug Screen. Data for the sgs1 mgt1 strain (AID 161);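 note: 0% = growth of cultures given vehicle only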
Details: S. cerevisiae sgs1 mgt1 strain, active compounds read high; at 50.0 µM unless noted
Method in brief: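 Read-out: growth inhibition vs vehicle controls. Cells: mutant yeast strain deficient in DNA damage repair.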
In the case of `O=c1[nH]c(=O)n(C2CC(O)C(CO)O2)cc1OCCCc1ccccc1` (centres undefined), the growth inhibition is reported as 12.2%.
Work on `CC(=O)Nc1ccc(NC(=O)NCCCCCCNC(=O)Nc2ccc(NC(C)=O)cc2)cc1` yielded a growth inhibition of -21.6%.
Work on `Nc1nc2cc(F)ccc2o1` yielded a growth inhibition of -9.7%.
For `CCc1cccc(CC)c1NC(=O)OCCN(CC)CC`, the growth inhibition was 10.4%.
`O=c1oc2ccccc2cc1O` gave a growth inhibition of -6%.
`Fc1ccc2c(c1)SC1Oc3ccccc3-c3c1c-2nn3-c1ccccc1` (centres undefined) showed a growth inhibition of -17.4%.
In the case of `CCN(CC)c1c(C)c(-c2ccccc2)n[n+]([O-])c1-c1ccccc1`, the growth inhibition is reported as 14.4%.
`Cc1ccc(N2CCC(O)C2)cc1` (centres undefined) gave a growth inhibition of -7.05%.
`CC1COC(C)(C)P(=O)(c2ccccc2)C1` (centres undefined) gave a growth inhibition of -11.3%.
`CCC(C(N)=O)c1ccccc1` (centres undefined) showed a growth inhibition of 13.9%.
Compound `N#Cc1c(C(F)(F)F)cc(-c2cccs2)nc1SC(C(=O)Nc1cc(C(F)(F)F)cc(C(F)(F)F)c1)c1ccccc1` (centres undefined) has a growth inhibition of 9.5%.
For `CCCCCCC(=O)C/C(=N/NC(N)=S)C(=O)NC1C2CC3CC(C2)CC1C3` (centres undefined), the growth inhibition was -48.7%.
`Cc1ccc(S(=O)(=O)C2CC(=O)N(c3ccc(F)c(Cl)c3)C2=O)cc1` (centres undefined) showed a growth inhibition of -7.6%.
Work on `N#CCCCCCOCCOCCOCCOCCOCCCCCC#N` yielded a growth inhibition of -10.2%.
Work on `CC12C(=C(C#N)C(=N)N1c1ccc(Cl)c(Cl)c1)C=C(O)CC2SCCS(=O)(=O)O` (centres undefined) yielded a growth inhibition of -1%.
For `FC(F)(F)c1cc(NC(=S)SCc2ccc3c(c2)OCO3)ccc1Cl`, the growth inhibition was 73.3% (active).
For `O=c1nc2c(c(-c3ccc(F)cc3)[nH]1)COC/C2=C\c1ccc(F)cc1`, the growth inhibition was 34.5%.
For `Cc1ccccc1NC(=O)C(=O)CC(=O)c1sc(-n2nc(-c3ccccc3)cc2-c2ccccc2)nc1C`, the growth inhibition was 5.45%.
`CC(C)N(Cc1ccccc1)S(=O)(=O)c1n[nH]c(C(C)(C)C)n1` gave a growth inhibition of -3.65%.
In the case of `O=C(O)[C@H](Cc1ccccc1)N1C(=O)N[C@@H](Cc2ccccc2)C1=O`, the growth inhibition is reported as 4.75%.
In the case of `N#Cc1c(-c2ccc(Cl)cc2)c(-c2ccc(Cl)cc2)nn(CCOC(=O)CCC(=O)OCCn2nc(-c3ccc(Cl)cc3)c(-c3ccc(Cl)cc3)c(C#N)c2=O)c1=O`, the growth inhibition is reported as 5.5%.
`O=c1c2c3c(sc2nc2n1N=C(c1ccc(Cl)cc1)CS2)CCCC3` showed a growth inhibition of -37.9%.
For `COc1nc(NC2OC(CO)C(O)C(O)C2O)c(I)c(=O)[nH]1` (centres undefined), the growth inhibition was 2%.
`N#C/C(=C1/c2cc([N+](=O)[O-])ccc2-c2c1cc([N+](=O)[O-])cc2[N+](=O)[O-])N1CCCCC1` gave a growth inhibition of 2.5%.
In the case of `CCOC(=O)C(=O)Nc1c(C)cccc1C(C)(C)C`, the growth inhibition is reported as -4.35%.
`Cc1ccc(-c2nc3ccc(Cl)cc3[nH]2)cc1` gave a growth inhibition of 41.6%.
In the case of `COc1ccc(C(OC(=O)Oc2ccccc2)c2ccccc2)cc1` (centres undefined), the growth inhibition is reported as -6.9%.
With `OCC[P+](c1ccccc1)(c1ccccc1)c1ccccc1` the growth inhibition was -6.2%.
For `CCCCCCCCCCCCCCCC[N+](C)(C)CC#N`, the growth inhibition was 99.2% (active).
For `O=C(CSS(=O)(=O)O)Nc1ccccc1`, the growth inhibition was 7.5%.
For `COc1ccccc1CN1CCCN(Cc2ccccc2OC)C1c1ccc(N(C)C)cc1`, the growth inhibition was 32.5%.
`O=c1oc(-c2ccc([N+](=O)[O-])cc2Cl)nc2ccccc12` gave a growth inhibition of 31.1%.
Work on `COc1ccc(C(=[N+]=[N-])c2ccc(OC)cc2)cc1` yielded a growth inhibition of 7.35%.
`O=C(CCl)Oc1ccc(C(=O)O)cc1` showed a growth inhibition of -1.8%.
Compound `N/N=C1/CCN2CCCc3cccc1c32` has a growth inhibition of 1.25%.
In the case of `Cc1cc(Cl)ccc1OCC(=O)NCCO`, the growth inhibition is reported as 13.8%.
In the case of `CN(C)c1ccc(/C=C2\C(=O)/C(=C\c3ccc(N(C)C)cc3)c3ccccc32)cc1`, the growth inhibition is reported as -13.8%.
Compound `COc1cccc(C(c2ccccc2)C(CC(=O)O)CC(=O)O)c1` (centres undefined) has a growth inhibition of -12.8%.
Compound `C=C(C)C(C(=O)OCC)C(=O)OCC` has a growth inhibition of 7.4%.

From PubChem BioAssay (NCI)
